Measurements from the supplement of paper PMC10037445.
The full ranking holds about 2,900 compounds; the median of “IRF Lucia reporter activity, fold change vs agonist alone” is about 0.9, and the highest 2% start at about 2.8. For the sample, the highest values were picked, then their nearest neighbours and some compounds at random.

Columns and labels:
RAW-Dual [1] = test: IRF Lucia reporter activity, fold change vs agonist alone; higher = enhanced IRF activity; conditions: library stock concentration (final ~1000-fold dilution): 10 mM; cytotoxicity flag (confluency mask): not cytotoxic; agonist: MPLA (TLR4) […]
Procedure, shortened: (§1)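 Reporter activity is given as fold change relative to agonist-alone wells. To measure it, 50 nL of library stock was pin-tooled onto RAW-Dual macrophages (50,000 cells/well, DMEM, 384-well plates), a PRR agonist followed 1 h later, and cells stayed at 37 °C, 5% CO2. Twenty hours on, supernatant was assayed for IRF (QuantiLuc luminescence) and NF-κB (QuantiBlue, 620 nm absorbance), and wells under 70% of agonist-control IncuCyte confluency in both mask sets were marked cytotoxic.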

RAW-Dual [2] = test: IRF Lucia reporter activity, fold change vs agonist alone; cytotoxicity flag (confluency mask): not cytotoxic; higher = enhanced IRF activity
Procedure, shortened: as §1

[3] = agonist: 3'3'-cGAMP (STING) 10 ug/mL

Structure (SMILES) | IRF Lucia reporter activity (RAW-Dual [1]) | IRF Lucia reporter activity (RAW-Dual [2]; [3]) | IRF Lucia reporter activity (RAW-Dual [2]; agonist: LPS (TLR4) 0.1 ug/mL)
CC(C)N(CCC(c1ccccc1)c1cc(CO)ccc1O)C(C)C (stereo unspecified) | 0.986 |  | 
COc1ccc2cc(-c3[nH]c(-c4ccc(S(C)=O)cc4)nc3-c3ccncc3)ccc2c1 (stereo unspecified) (library stock concentration (final ~1000-fold dilution): 10 mM) |  | 0.0441 | 0.466
CCS(=O)(=O)O.COC(=O)c1ccc2c(c1)NC(=O)/C2=C(\Nc1ccc(N(C)C(=O)CN2CCN(C)CC2)cc1)c1ccccc1 | 0.215 |  | 
CC(C)CCn1c(CN2CCN(C(=O)C3CC3)CC2)nc2c1c(=O)n(C)c(=O)n2C (library stock concentration (final ~1000-fold dilution): 10 mM) |  | 0.987 | 0.989
CC(C)N(CCC(c1ccccc1)c1cc(CO)ccc1O)C(C)C (stereo unspecified) (library stock concentration (final ~1000-fold dilution): 10 mM) |  | 0.857 | 0.982
Cc1ccc(Nc2nccc(N(C)c3ccc4c(C)n(C)nc4c3)n2)cc1S(N)(=O)=O.Cl (library stock concentration (final ~1000-fold dilution): 10 mM) |  | 0.0722 | 0.446
COC(=O)C(CC(C)C)NC(=O)c1ccc(NCC(N)CS)cc1-c1cccc2ccccc12.O=C(O)C(F)(F)F (stereo unspecified) (library stock concentration (final ~1000-fold dilution): 10 mM) |  | 0.0714 | 0.736
CN1CCC(CNc2ccc3ncc(-c4cccc(OC(F)(F)F)c4)n3n2)CC1 (library stock concentration (final ~1000-fold dilution): 10 mM) |  | 1.03 | 0.089
N#Cc1ccc2[nH]c(O)c(-c3ccc(CN4CCOCC4)cn3)c2c1 | 1.01 |  | 
OCCn1cc(-c2ccc3c(c2)CC/C3=N\O)c(-c2ccncc2)n1 (library stock concentration (final ~1000-fold dilution): 10 mM) |  | 0.614 | 0.658
CCS(=O)(=O)O.COC(=O)c1ccc2c(c1)NC(=O)/C2=C(\Nc1ccc(N(C)C(=O)CN2CCN(C)CC2)cc1)c1ccccc1 (library stock concentration (final ~1000-fold dilution): 10 mM) |  | 0.0841 | 0.246
C[N+]1(C)C2CCC1CC(OC(=O)C(O)c1ccccc1)C2 (stereo unspecified) | 0.953 |  | 
OCCn1cc(-c2ccc3c(c2)CC/C3=N\O)c(-c2ccncc2)n1 | 0.784 |  | 
N#Cc1ccc(-c2c(-c3ncn[nH]3)sc(N3CCOCC3)c2C#N)c(F)c1 (library stock concentration (final ~1000-fold dilution): 10 mM) |  | 0.455 | 10.2
CN(C)CCOc1ccc(-c2nc(-c3ccncc3)c(-c3ccc4c(c3)CC/C4=N\O)[nH]2)cc1 (library stock concentration (final ~1000-fold dilution): 10 mM) |  | 0.992 | 3.04
COC(=O)C(CC(C)C)NC(=O)c1ccc(NCC(N)CS)cc1-c1cccc2ccccc12.O=C(O)C(F)(F)F (stereo unspecified) | 0.882 |  | 

Structure (SMILES) | IRF Lucia reporter activity (RAW-Dual [1]) | IRF Lucia reporter activity (RAW-Dual [2]; [3]) | IRF Lucia reporter activity (RAW-Dual [2]; agonist: LPS (TLR4) 0.1 ug/mL)
CN1CCC(CNc2ccc3ncc(-c4cccc(OC(F)(F)F)c4)n3n2)CC1 | 1.07 |  | 
CCn1c(=O)c(-c2cc(NC(=O)Nc3ccccc3)c(F)cc2Br)cc2cnc(NC)cc21 (library stock concentration (final ~1000-fold dilution): 10 mM) |  | 0.671 | 0.268
CCCCCCCCCCCCCC(=S)NCCCCC(NC(=O)OCc1ccccc1)C(=O)Nc1ccccc1 (stereo unspecified) (library stock concentration (final ~1000-fold dilution): 10 mM) |  | 0.949 | 1.09
O=C(Nc1ccc(OC(F)(F)Cl)cc1)c1cnc(N2CCC(O)C2)c(-c2ccn[nH]2)c1 (stereo unspecified) (library stock concentration (final ~1000-fold dilution): 10 mM) |  | 0.296 | 1.27
NC1C(O)OC(CO)C(O)C1O (stereo unspecified) (library stock concentration (final ~1000-fold dilution): 10 mM) |  | 0.143 | 0.267
N#Cc1ccc2[nH]c(O)c(-c3ccc(CN4CCOCC4)cn3)c2c1 (library stock concentration (final ~1000-fold dilution): 10 mM) |  | 0.996 | 0.903
CN(C)CCOc1ccc(-c2nc(-c3ccncc3)c(-c3ccc4c(c3)CC/C4=N\O)[nH]2)cc1 | 1.04 |  | 
CN1CCC(COc2cnc(-c3cccc(Cn4nc(-c5cccc(C#N)c5)ccc4=O)c3)nc2)CC1 | 1.37 |  | 
Cc1nnc(NC(=O)c2nc(S(=O)(=O)Cc3ccc(F)cc3)ncc2Cl)s1 (library stock concentration (final ~1000-fold dilution): 10 mM) |  | 0.0452 | 0.308
CC(C)=CCC[C@](C)(O[C@@H]1O[C@H](CO)[C@@H](O)C(O)[C@H]1O)[C@H]1CC[C@]2(C)[C@H]1[C@H](O)CC1[C@@]3(C)CC[C@H](O)C(C)(C)[C@@H]3[C@@H](O[C@@H]3O[C@H](CO)[C@@H](O)[C@H](O)[C@H]3O[C@@H]3O[C@@H](C)[C@H](O)[C@@H](O)[C@H]3O)C[C@]12C (stereo partly specified) (library stock concentration (final ~1000-fold dilution): 10 mM) |  | 1.16 | 1.03
N#Cc1cccc(-c2c[nH]c3ncnc(N4CCOCC4)c23)c1 (library stock concentration (final ~1000-fold dilution): 10 mM) |  | 0.11 | 0.291
CN1CCC(COc2cnc(-c3cccc(Cn4nc(-c5cccc(C#N)c5)ccc4=O)c3)nc2)CC1 (library stock concentration (final ~1000-fold dilution): 10 mM) |  | 0.676 | 3.96
Cc1ccc(Nc2nccc(N(C)c3ccc4c(C)n(C)nc4c3)n2)cc1S(N)(=O)=O.Cl | 0.646 |  | 
C[N+]1(C)C2CCC1CC(OC(=O)C(O)c1ccccc1)C2 (stereo unspecified) (library stock concentration (final ~1000-fold dilution): 10 mM) |  | 1.01 | 1.29
COc1ccc2cc(-c3[nH]c(-c4ccc(S(C)=O)cc4)nc3-c3ccncc3)ccc2c1 (stereo unspecified) | 0.798 |  | 
